PubChem BioAssay AID588689 (Southern Research Specialized Biocontainment Screening …, 2011)
The whole screen tested about 340,000 compounds, of which about 1,000 (0.29%) were called active. No stated cut-off is given here; in the data, inconclusive means inhibition above about 29% without an active follow-up result; inactive means below that. Only a sample is shown. Potency and affinity values are given separately.

biological target: Genome polyprotein (Dengue virus type 2 (strain 16681-PDK53)) (UniProt P29991); experiment: flavivirus cap methylation enzyme inhibition – biochemical, confirmation dose response, primary screen (AID 588689); conditions: Dengue-2 NS5 methyltransferase capping enzyme assay, at 25 µM, stronger effect = higher value
Sequence (P29991 whole entry, looked up): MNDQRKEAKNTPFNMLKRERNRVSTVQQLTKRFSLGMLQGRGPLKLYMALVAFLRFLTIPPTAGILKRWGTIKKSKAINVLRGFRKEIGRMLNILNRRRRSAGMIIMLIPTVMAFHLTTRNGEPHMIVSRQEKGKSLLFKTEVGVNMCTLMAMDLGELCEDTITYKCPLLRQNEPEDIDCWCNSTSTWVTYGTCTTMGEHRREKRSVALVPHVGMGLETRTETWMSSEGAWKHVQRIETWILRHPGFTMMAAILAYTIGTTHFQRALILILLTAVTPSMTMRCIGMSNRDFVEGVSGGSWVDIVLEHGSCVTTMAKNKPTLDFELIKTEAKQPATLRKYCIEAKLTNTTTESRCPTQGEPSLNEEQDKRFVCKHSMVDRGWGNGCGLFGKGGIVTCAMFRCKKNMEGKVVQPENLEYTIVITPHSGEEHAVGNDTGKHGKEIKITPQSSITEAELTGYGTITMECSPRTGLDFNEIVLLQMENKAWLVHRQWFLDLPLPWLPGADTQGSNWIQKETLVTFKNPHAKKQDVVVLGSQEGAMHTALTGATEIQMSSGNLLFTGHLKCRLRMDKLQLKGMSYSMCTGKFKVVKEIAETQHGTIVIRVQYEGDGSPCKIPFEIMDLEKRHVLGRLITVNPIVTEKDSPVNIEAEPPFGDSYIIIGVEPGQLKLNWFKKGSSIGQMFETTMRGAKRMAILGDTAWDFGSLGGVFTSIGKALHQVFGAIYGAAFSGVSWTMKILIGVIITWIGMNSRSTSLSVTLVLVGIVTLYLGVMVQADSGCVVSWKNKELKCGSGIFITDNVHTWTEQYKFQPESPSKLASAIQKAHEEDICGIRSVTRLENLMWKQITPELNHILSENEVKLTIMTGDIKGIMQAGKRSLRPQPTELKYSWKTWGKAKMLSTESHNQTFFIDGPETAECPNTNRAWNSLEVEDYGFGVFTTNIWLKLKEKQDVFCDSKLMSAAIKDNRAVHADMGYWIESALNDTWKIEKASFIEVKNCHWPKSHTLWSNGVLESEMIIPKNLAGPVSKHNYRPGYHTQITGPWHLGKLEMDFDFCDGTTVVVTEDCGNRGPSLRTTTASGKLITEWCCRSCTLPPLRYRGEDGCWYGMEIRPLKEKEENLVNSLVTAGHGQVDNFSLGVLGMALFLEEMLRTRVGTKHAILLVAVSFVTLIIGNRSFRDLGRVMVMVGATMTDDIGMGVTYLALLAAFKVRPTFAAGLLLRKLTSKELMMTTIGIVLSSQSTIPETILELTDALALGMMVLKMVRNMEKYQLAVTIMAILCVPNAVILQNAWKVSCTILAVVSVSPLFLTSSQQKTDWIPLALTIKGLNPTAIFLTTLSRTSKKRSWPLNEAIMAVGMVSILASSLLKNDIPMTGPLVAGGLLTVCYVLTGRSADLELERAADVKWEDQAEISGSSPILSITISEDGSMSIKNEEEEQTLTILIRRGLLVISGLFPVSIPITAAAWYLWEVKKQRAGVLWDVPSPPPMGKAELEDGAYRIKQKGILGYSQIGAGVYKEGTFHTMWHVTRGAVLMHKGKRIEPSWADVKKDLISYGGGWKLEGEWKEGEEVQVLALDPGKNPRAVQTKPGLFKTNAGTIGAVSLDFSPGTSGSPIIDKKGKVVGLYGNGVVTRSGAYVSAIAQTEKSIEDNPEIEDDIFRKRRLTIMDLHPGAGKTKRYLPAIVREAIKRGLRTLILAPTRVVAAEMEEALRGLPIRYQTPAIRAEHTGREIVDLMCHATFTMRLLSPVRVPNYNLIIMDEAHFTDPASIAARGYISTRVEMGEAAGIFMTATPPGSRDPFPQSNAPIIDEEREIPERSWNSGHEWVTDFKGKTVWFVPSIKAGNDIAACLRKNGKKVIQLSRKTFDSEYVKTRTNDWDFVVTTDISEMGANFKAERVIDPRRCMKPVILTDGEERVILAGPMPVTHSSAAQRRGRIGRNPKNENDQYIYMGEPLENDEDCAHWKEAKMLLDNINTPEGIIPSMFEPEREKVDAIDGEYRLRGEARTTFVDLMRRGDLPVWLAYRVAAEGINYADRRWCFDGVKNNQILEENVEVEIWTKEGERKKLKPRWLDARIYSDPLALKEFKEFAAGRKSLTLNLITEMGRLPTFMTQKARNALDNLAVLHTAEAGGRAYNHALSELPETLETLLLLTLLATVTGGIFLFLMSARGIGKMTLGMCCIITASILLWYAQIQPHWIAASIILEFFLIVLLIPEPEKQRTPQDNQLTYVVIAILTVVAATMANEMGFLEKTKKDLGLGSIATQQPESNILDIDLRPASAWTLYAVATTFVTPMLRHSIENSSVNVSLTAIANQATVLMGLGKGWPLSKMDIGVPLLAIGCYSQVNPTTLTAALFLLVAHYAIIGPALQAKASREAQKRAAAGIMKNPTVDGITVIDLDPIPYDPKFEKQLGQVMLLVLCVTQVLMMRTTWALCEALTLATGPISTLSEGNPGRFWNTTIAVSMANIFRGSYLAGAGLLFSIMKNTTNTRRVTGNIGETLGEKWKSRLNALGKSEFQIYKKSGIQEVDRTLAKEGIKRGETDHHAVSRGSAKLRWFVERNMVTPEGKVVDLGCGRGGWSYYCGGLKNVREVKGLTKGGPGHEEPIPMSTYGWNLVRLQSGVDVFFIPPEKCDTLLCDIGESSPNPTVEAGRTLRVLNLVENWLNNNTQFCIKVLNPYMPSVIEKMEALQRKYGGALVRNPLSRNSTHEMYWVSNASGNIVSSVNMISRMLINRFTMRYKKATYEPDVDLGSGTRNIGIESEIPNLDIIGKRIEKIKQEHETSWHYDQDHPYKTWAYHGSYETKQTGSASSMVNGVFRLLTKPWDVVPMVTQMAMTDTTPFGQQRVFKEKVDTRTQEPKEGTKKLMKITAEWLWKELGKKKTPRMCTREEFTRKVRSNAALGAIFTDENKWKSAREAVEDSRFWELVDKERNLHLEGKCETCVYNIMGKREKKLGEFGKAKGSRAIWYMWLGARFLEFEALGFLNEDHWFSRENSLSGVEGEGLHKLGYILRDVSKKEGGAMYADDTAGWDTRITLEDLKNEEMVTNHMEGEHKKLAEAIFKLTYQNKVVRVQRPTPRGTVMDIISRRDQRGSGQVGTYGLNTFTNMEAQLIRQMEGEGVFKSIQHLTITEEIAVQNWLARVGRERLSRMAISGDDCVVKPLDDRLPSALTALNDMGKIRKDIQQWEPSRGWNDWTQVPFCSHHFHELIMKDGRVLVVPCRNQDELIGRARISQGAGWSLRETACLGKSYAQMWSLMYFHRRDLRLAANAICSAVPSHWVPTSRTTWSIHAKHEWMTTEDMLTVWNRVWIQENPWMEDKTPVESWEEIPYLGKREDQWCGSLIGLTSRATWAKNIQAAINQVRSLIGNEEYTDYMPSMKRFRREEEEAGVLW

inhibition, inactive:
COc1cccc(CNS(=O)(=O)c2cc3c4c(c2)CCN4C(=O)CC3)c1 -2.16%, CNC(=S)Nc1cc(C)ccc1OC(F)F -3.09%, CCOC(=O)c1c(NC(=O)C2C3CCC(O3)C2C(=O)O)sc(C)c1-c1ccc(C)cc1 (stereo unspecified) 16.7%, CCOC(=O)c1c(-c2cccc3ccccc23)csc1NC(=O)C1C2CCC(O2)C1C(=O)O (stereo unspecified) 2.56%, CCOC(=O)c1c(NC(=O)C2C3CCC(O3)C2C(=O)O)sc2c1CCCC2 (stereo unspecified) -0.74%, COC(=O)c1c(-c2ccc(C(C)(C)C)cc2)csc1NC(=O)C1C2CCC(O2)C1C(=O)O (stereo unspecified) 10.8%, O=C(Nc1nc2n(n1)C(c1ccc(F)cc1)CC(c1ccccc1)N2)c1ccco1 (stereo unspecified) -3.83%, Cc1ccc2c(ccc[n+]2CC(=O)c2ccccc2)c1 -3.89%, O=C(C1CCN(S(=O)(=O)c2ccccc2)CC1)N1CCN(c2ccccc2F)CC1 -3.69%, COc1cc(OC)c(N2CC(C(=O)NCCC3=CCCCC3)CC2=O)cc1Cl (stereo unspecified) -2.95%, O=C(O)c1cc(N=Nc2c(O)ccc3ccccc23)cc(C(=O)O)c1 20.4%, O=C(O)c1cc2ccccc2c(N=Nc2cccnc2)c1O 0.81%, CN(Cc1ccccc1)S(=O)(=O)c1ccc(Cl)c(C(=O)N2CCC(C(N)=O)CC2)c1 4.28%, Cc1cccc(Cc2nnc(CCC(=O)N(C)CCc3ccccc3)o2)c1 10.8%, CN(C)C(=O)Cn1cc(S(=O)(=O)Cc2ccccc2)c2ccccc21 -2.66%, O=C(NCc1ccco1)c1sc(=S)n2c1[nH]c(=O)c1ccccc12 0%, CCCCNC(=O)c1sc(=S)n2c1[nH]c(=O)c1ccccc12 10.2%, Nc1ccc(C(=O)Nc2ccc3c(O)cc(S(=O)(=O)O)cc3c2)cc1 4.28%, CN(C)c1ccc2cc(S(=O)(=O)O)cc(O)c2c1 81.6%, CC(=O)Nc1ccc2c(O)cc(S(=O)(=O)O)cc2c1 -7.72%, O=S(=O)(O)c1cccc(N=Nc2c(O)ccc3ccccc23)c1 1.57%, O=S(=O)(O)c1cc(O)c2ccc(Nc3ccccc3)cc2c1 8.94%, Nc1cc(S(=O)(=O)O)cc2ccc(S(=O)(=O)O)cc12 7.17%, Nc1ccc(Nc2ccccc2)c(S(=O)(=O)O)c1 54.5%, Cc1ccc(S(=O)(=O)c2cc(Nc3ccccc3)ccc2O)cc1 8.82%, CN(C)/C=C1\NC(=S)N(c2ccc(Cl)cc2)C1=O -20.4%
